Experimental data reported in PubChem BioAssay AID1559 (National Center for Advancing Translational Sciences (NCATS), 2009).
Records with an inconclusive call do not appear. The source made the active and inactive calls. Calls follow the shape of the dose curve; as a rule, active = well fitted curve in the direction sought with a large enough effect; inconclusive = small, poorly fitted or top-dose-only effect, or another doubt; inactive = no such curve, though single readings can be large or run the other way.

Biological target: Microtubule-associated protein tau (Homo sapiens) (UniProt P10636)
Test: Confirmation Concentration-Response Assay for Inhibitors of Tau Fibril Formation, Fluorescence Polarization
Settings: recombinant tau K18 P301L (four-repeat tau fragment) heparin fibrillization, Alexa594 FP; series mostly up to 57.1 µM
Excerpt: NIH Molecular Libraries Probe Production Network [MLPCN] NIH Chemical Genomics Center [NCGC] MLPCN Grant: X01 MH083262-01 Assay Provider: Carlo Ballatore, University of Pennsylvania NCGC Assay Overview: The microtubule-associated protein tau is an abundant protein in the axons of neurons that stabilizes microtubules. With its ability to modulate microtubule dynamics, tau contributes directly or indirectly, to key structural and regulatory cellular functions. Particularly important is the influence tau exerts on axonal transport, which allows signaling molecules, trophic factors and other essential cellular constituents to travel along the axons. Under pathological conditions, tau becomes sequestered into insoluble aggregates called neurofibrillary tangles. This phenomenon is believed to have pathological consequences by promoting axonal transport deficits that ultimately lead to synaptic dysfunction and neuronal loss. To identify inhibitors of tau aggregation, a heparin-induced tau fibril formation assay was used that employed a recombinantly expressed fragment of tau, K18 (Q242-E372), bearing a P301L mutation (Gustke et al. 1994; Hong et al. 1998). […] Gustke, N., B. Trinczek, et al. (1994). "Domains of tau protein and interactions with microtubules." Biochemistry 33(32): 9511-22. Hong, M., V. Zhukareva, et al. (1998). "Mutation-specific functional impairments in distinct tau isoforms of hereditary FTDP-17." Science 282(5395): 1914-7. Li, W. and V. M. Lee (2006). "Characterization of two VQIXXK motifs for tau fibrillization in vitro." Biochemistry 45(51): 15692-701. von Bergen, M., S. Barghorn, et al. (2001). "Mutations of tau protein in frontotemporal dementia promote aggregation of paired helical filaments by enhancing local beta-structure." J Biol Chem 276(51): 48165-74.
For screening, 2 uL/well human K18 P301L (15 uM unlabeled and 0.24 uM Alexa 594-labeled tau final concentrations) in reagent buffer (100 mM sodium acetate pH 7) was dispensed into black solid 1536-well plates (Grenier) using a solenoid-based dispenser. Following transfer of 23 nL compound or DMSO vehicle by a pin tool, 2 uL/well heparin (20 uM final concentration) in reagent buffer was added and the plate centrifuged 15 s at 1000 RPM. Plates were incubated 6 hr at 37 C and then 1 uL/well ThT (30 uM final concentration) was added. After a 1 hr ambient incubation, the plates were read by an Envision (Perkin Elmer) to monitor Alexa 594 FP (555 nm excitation and 632 nm emission). Keywords: NIH Roadmap, MLPCN, MLI, MLSMR, NCGC, qHTS, tau, tauopathies, Alzheimer's disease, fibril, neurodegeneration, aggregation

Chain of Microtubule-associated protein tau (Homo sapiens) (P10636 561-689 P618L limits assumed): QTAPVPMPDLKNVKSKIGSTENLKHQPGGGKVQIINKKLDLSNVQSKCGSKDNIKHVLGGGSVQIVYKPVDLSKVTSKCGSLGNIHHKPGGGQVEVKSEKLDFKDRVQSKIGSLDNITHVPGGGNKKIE

Potency, active:
O=S(=O)(c1ccc2nc(-c3ccco3)c(-c3ccco3)nc2c1)N1CCOCC1 7.94 µM

Potency, inactive:
COC(=O)c1c(N)sc2c1C(C(=O)OC)CC2 (configuration not stated)
CCOC(=O)c1nn(-c2ccc(C)c(C)c2)c(=O)c2c(N)scc12
CCOC(=O)c1nn(-c2cccc(C(F)(F)F)c2)c(=O)c2c(N)scc12
COc1ccc(OC)c(NC(=O)c2c(NCc3cccs3)sc3c2CCCC3)c1
O=S(=O)(c1ccc(NC(=S)N/N=C/c2ccc(N3CCOCC3)cc2)cc1)N1CCOCC1
Cc1ccc(NC(=O)N2CCN(c3ccccn3)CC2)cc1
COc1cc(/C=N/N=C2/NC(=O)C(CC(=O)O)S2)ccc1OCc1ccc(Cl)cc1 (configuration not stated)
Nc1ccc(-c2ccc3ccccc3n2)cc1
N#Cc1cccc(NC(=O)c2ccc3c(c2)N(Cc2cccc(Cl)c2)C(=O)c2ccccc2S3(=O)=O)c1
Cc1sc(N)c2c(=O)n(-c3ccccc3)ncc12
CCOC(=O)c1nn(-c2ccc(OC)cc2)c(=O)c2c(NC(=O)Cc3ccccc3)scc12
Cn1sc(NC(=O)c2ccccc2)nc1=O
COc1ccc2c(c1)c(CC(=O)N1CCOCC1)c(C)n2C(=O)c1ccc(Cl)cc1
CC1CCc2c(sc(NC(=O)Cc3ccccc3)c2C(=O)Nc2ccc(Cl)cc2)C1 (configuration not stated)
COc1ccc(CNC(=O)Cn2nc(C)n3cccc3c2=O)cc1
O=C(Cc1ccccc1)Nc1sc2c(c1C(=O)Nc1ccc(Cl)cc1)CCOC2
COc1ncc(-c2ccccc2)cc1N
NCCc1ccc(O)c(O)c1
CN1CCc2sc(NC(=O)Cc3ccccc3)c(C(=O)Nc3ccc(Cl)cc3)c2C1
O=C(Cc1ccccc1)Nc1sc2c(c1C(=O)Nc1ccc(Br)cc1)CCCC2
COc1ccc(NC(=O)c2c(NC(=O)Cc3ccccc3)sc3c2CCCC3)cc1
COc1ccc(NC(=O)C2CCN(S(=O)(=O)c3c(C)noc3/C=C/c3cccs3)CC2)cc1Cl
CC(C)(C)c1ccc(NC(=O)N2CCN(c3ccc([N+](=O)[O-])cn3)CC2)cc1
CCN(c1ccccc1)S(=O)(=O)c1nnc(NC(=O)C(C)(C)C)s1
COC(=O)C1CCc2sc(N)c(C(=O)OCc3ccccc3)c21 (configuration not stated)
COc1ccc2oc(-c3ccc(NC(=O)c4ccc(N5CCOCC5)c([N+](=O)[O-])c4)cc3)nc2c1
